Laboratory results from PubChem BioAssay AID1159580 (chemical genetic matrix, 2015).
Among all 5,500 compounds or so, about 2,000 (36%) were called active. Not shown: some 18% with an inconclusive outcome. Rule as the data show it: active = normalized growth mostly below about 0.91 (no sharp cut-off); inconclusive = no clear call, values can overlap the other calls; inactive = mostly above about 0.92. Some of the results follow.

Assay: chemical genetic growth profiling, strain panel (AID 1159580);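 also: tested at 20 µM; growth read once vehicle control cultures reached saturation at 30 °C; 1 = growth at the plate median or of vehicle wells; lower values mean less growth of the strain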
Conditions: S. cerevisiae deletion strains, growth OD
[1] = locus YDL101C, strain DUN1, stronger effect = lower value
[2] = locus YHR030C, strain SLT2, stronger effect = lower value

Measured: normalized growth

CCCCCCCC1CC/C(=C\c2ccc(/C=C3\CCC(CCCCCCC)C3=O)cc2)C1=O (configuration not stated)
inactive: locus YAL013W, strain DEP1, stronger effect = lower value 1.01 | locus YBR229C, strain ROT2, stronger effect = lower value 1.01 | [1] 0.985 | locus YDL134C, strain PPH21, stronger effect = lower value 1.01 | locus YDR150W, strain NUM1, stronger effect = lower value 0.936 | locus YEL061C, strain CIN8, stronger effect = lower value 0.999 | locus YGR078C, strain PAC10, stronger effect = lower value 0.998 | [2] 1.07 | locus YHR087W, strain rtc3, stronger effect = lower value 1.01 | locus YJL187C, strain SWE1, stronger effect = lower value 1.01 | locus YJR043C, strain POL32, stronger effect = lower value 1.01 | locus YJR075W, strain HOC1, stronger effect = lower value 1.04 | locus YLR039C, strain RIC1, stronger effect = lower value 1.05 | locus YLR058C, strain SHM2 (second series), stronger effect = lower value 1.01 | locus YLR085C, strain ARP6, stronger effect = lower value 1.02 | locus YLR262C, strain YPT6, stronger effect = lower value 1.04 | locus YML094W, strain GIM5, stronger effect = lower value 0.979 | locus YMR219W, strain ESC1, stronger effect = lower value 1 | locus YMR263W, strain SAP30, stronger effect = lower value 1.01 | locus YNL153C, strain GIM3, stronger effect = lower value 1 | locus YNL298W, strain CLA4 (second series), stronger effect = lower value 1.04 | locus YNL322C, strain KRE1, stronger effect = lower value 0.994 | locus YNR030W, strain Alg12, stronger effect = lower value 1 | locus YPL055C, strain LGE1, stronger effect = lower value 0.97 | locus YPL241C, strain CIN2, stronger effect = lower value 0.978 | locus YPR135W, strain CTF4, stronger effect = lower value 1.03

CCCCCCCC1CCC/C1=N/OC(=O)c1cccs1 (configuration not stated)
inactive: locus YAR019C, strain CDC15, stronger effect = lower value 1.01 | locus YBL105C, strain PKC1, stronger effect = lower value 1.01 | locus YBR135W, strain CKS1, stronger effect = lower value 1.01 | locus YBR136W, strain MEC1, stronger effect = lower value 1 | locus YBR160W, strain CDC28, stronger effect = lower value 0.997 | locus YDL017W, strain CDC7, stronger effect = lower value 0.995 | locus YDL028C, strain MPS1, stronger effect = lower value 0.999 | [1] 0.973 | locus YDL108W, strain KIN28, stronger effect = lower value 0.996 | locus YDL132W, strain cdc53, stronger effect = lower value 0.991 | locus YDL214C, strain PRR2, stronger effect = lower value 0.965 | locus YDR052C, strain DBF4, stronger effect = lower value 0.983 | locus YDR054C, strain cdc34, stronger effect = lower value 0.989 | locus YDR226W, strain ADK1, stronger effect = lower value 0.996 | locus YDR477W, strain SNF1, stronger effect = lower value 0.957 | locus YER123W, strain YCK3, stronger effect = lower value 0.947 | locus YER133W, strain GLC7, stronger effect = lower value 0.97 | locus YFL009W, strain cdc4, stronger effect = lower value 0.992 | locus YFL029C, strain CAK1, stronger effect = lower value 1.01 | locus YFR003C, strain YPI1, stronger effect = lower value 1.01 | locus YFR019W, strain FAB1, stronger effect = lower value 0.938 | locus YFR028C, strain CDC14, stronger effect = lower value 0.98 | locus YGR040W, strain KSS1, stronger effect = lower value 0.967 | locus YGR052W, strain FMP48, stronger effect = lower value 0.988 | locus YGR092W, strain DBF2, stronger effect = lower value 0.906 | locus YHR079C, strain IRE1, stronger effect = lower value 0.871 | locus YHR082C, strain KSP1, stronger effect = lower value 1.07 | locus YHR205W, strain SCH9, stronger effect = lower value 0.753 | locus YIL147C, strain SLN1, stronger effect = lower value 0.992 | locus YJL095W, strain BCK1, stronger effect = lower value 0.91 | locus YJL128C, strain PBS2, stronger effect = lower value 1.01 | locus YJL157C, strain FAR1, stronger effect = lower value 0.967 | locus YJR016C, strain ILV3, stronger effect = lower value 0.99 | locus YJR066W, strain TOR1 (second series), stronger effect = lower value 0.934 | locus YJR066W, strain TOR1, stronger effect = lower value 0.986 | locus YKL048C, strain ELM1, stronger effect = lower value 0.985 | locus YKL067W, strain YNK1, stronger effect = lower value 0.939 | locus YKL101W, strain HSL1, stronger effect = lower value 0.934 | locus YKL193C, strain SDS22, stronger effect = lower value 1.02 | locus YKL203C, strain TOR2, stronger effect = lower value 1 | locus YLR133W, strain CKI1, stronger effect = lower value 0.96 | locus YLR403W, strain SFP1, stronger effect = lower value 0.945 | locus YML070W, strain DAK1, stronger effect = lower value 0.902 | locus YMR001C, strain CDC5, stronger effect = lower value 1.02 | locus YMR205C, strain PFK2 (second series), stronger effect = lower value 0.944 | locus YMR277W, strain FCP1, stronger effect = lower value 1.03 | locus YNL006W, strain LST8, stronger effect = lower value 1.01 | locus YNL020C, strain ARK1, stronger effect = lower value 0.896 | locus YNL161W, strain CBK1, stronger effect = lower value 1.02 | locus YNL183C, strain NPR1, stronger effect = lower value 0.944 | locus YNL207W, strain RIO2, stronger effect = lower value 0.976 | locus YNL222W, strain SSU72, stronger effect = lower value 1.02 | locus YNL307C, strain MCK1 (second series), stronger effect = lower value 0.901 | locus YOL078W, strain AVO1, stronger effect = lower value 1.02 | locus YOL136C, strain PFK27, stronger effect = lower value 0.961 | locus YOR061W, strain CKA2, stronger effect = lower value 0.88 | locus YOR119C, strain RIO1, stronger effect = lower value 1.03 | locus YOR231W, strain MKK1, stronger effect = lower value 0.859 | locus YOR329C, strain SCD5, stronger effect = lower value 1.02 | locus YPL031C, strain PHO85, stronger effect = lower value 0.935 | locus YPL153C, strain RAD53, stronger effect = lower value 0.937 | locus YPL204W, strain HRR25, stronger effect = lower value 0.919 | locus YPL209C, strain IPL1, stronger effect = lower value 1 | locus YPR025C, strain CCL1, stronger effect = lower value 1.02 | locus YPR106W, strain ISR1, stronger effect = lower value 0.999 | locus YPR111W, strain DBF20, stronger effect = lower value 0.991 | strain NNK1, stronger effect = lower value 0.987 | strain TSCII, stronger effect = lower value 0.995
active: [2] 0.763 | locus YLR113W, strain HOG1, stronger effect = lower value 0.739 | locus YPL256C, strain CLN2, stronger effect = lower value 0.858
